Hit rate of the full screen: of about 48,000 compounds, about 13,000 (27%) showed an effect of 50% or more. The list shows a part of the results.
These molecules were tested on Wolbachia pipientis (assay: Anti-Wolbachia Cell-Based Screen). Conditions: 5 µM.
Assay type: functional
Design: scale not given: in the data most compounds retested in dose-response had high values
`CS(=O)(=O)c1cccc(S(=O)(=O)NC(=O)CC2CCCCC2)c1` was tested, and the “Percent Effect” value was -9.509%.
`CC(C)n1cnc2c1C(C(=O)NCCC#N)N(Cc1ccccc1)CC2.O=C(O)C(F)(F)F` (configuration not stated) was tested, and the “Percent Effect” value was -22.73%.
In the case of `CS(=O)(=O)CCC(=O)Nc1ccsc1`, the “Percent Effect” value is reported as -22.38%.
In the case of `CCS(=O)(=O)N1C[C@@H](c2nnc(C)o2)C[C@H]2OCC[C@H]21`, the “Percent Effect” value is reported as 1.952%.
For `CCOC(=O)c1sc2ccsc2c1CNC(=O)C(C)(C)C#N`, the “Percent Effect” value was 61.27%.
With `CCC(=O)N1CCCC1c1n[nH]cc1-c1ccccc1F` (configuration not stated) the “Percent Effect” value was 184.8%.
`c1cnc(N2CCC(c3csc(Nc4cnccn4)n3)CC2)nc1` was tested, and the “Percent Effect” value was 101.3%.
In the case of `Cc1c(C(=O)NS(=O)(=O)c2ccsc2)cnn1CC(C)C`, the “Percent Effect” value is reported as 9.8%.
`O=C(CCn1cncn1)NCC1CCOC1` (configuration not stated) was tested, and the “Percent Effect” value was 0.0368%.
In the case of `CCc1ccc(C(=O)N(CC)Cc2ccoc2)cc1S(C)(=O)=O`, the “Percent Effect” value is reported as 18.17%.
`O=C(CCn1cncn1)N1C[C@H]2CC[C@@H]1CN(Cc1ccncc1)C2` was tested, and the “Percent Effect” value was 5.769%.
In the case of `Cc1cc(CN2CC[C@H]3[C@H]2CCN3S(C)(=O)=O)oc1C.O=C(O)C(F)(F)F`, the “Percent Effect” value is reported as -17.79%.
With `O=C(C1CCOCC1)N1C[C@H]2CCC[C@@]2(COc2cccnc2)C1.O=C(O)C(F)(F)F` the “Percent Effect” value was 89.34%.
With `O=C(c1csc(C2CC2)n1)N1CCCC1Cn1cccn1` (configuration not stated) the “Percent Effect” value was 109.4%.
With `COc1ccnc(N2CCN(C(=O)c3csc(C(C)C)n3)CC2)n1` the “Percent Effect” value was -5.502%.
`Cc1nc2c(c(NC(C)c3nnn[nH]3)n1)Cc1ccccc1OC2` (configuration not stated) was tested, and the “Percent Effect” value was 97.46%.
In the case of `CN(C)c1ccc(CNC(=O)NCCc2ccccn2)cn1`, the “Percent Effect” value is reported as 91.3%.
`COc1ccccc1OCCNc1snc(Cl)c1C#N` was tested, and the “Percent Effect” value was -4.663%.
`O=C(c1cccc(OC2CCCC2)c1)N1CCCC(n2cncn2)C1` (configuration not stated) was tested, and the “Percent Effect” value was -3.661%.
With `Fc1cnc(N2CCCn3c(nnc3Cn3ccnc3)C2)nc1.O=C(O)C(F)(F)F` the “Percent Effect” value was -11.56%.
For `CC(C)N(CCNC(=O)c1ccc(S(=O)(=O)NC2CC2)cc1)C(C)C`, the “Percent Effect” value was -4.232%.
`CCn1cc(C(=O)NC2CCN(S(C)(=O)=O)CC2)c2ccccc21` was tested, and the “Percent Effect” value was -0.7206%.
With `CNc1ncc(CN(C)C(=O)CCc2cc3n(n2)CCCNC3)cn1` the “Percent Effect” value was -7.945%.
`FC(F)(F)c1ccc2nc([C@H]3CCN(C4CCOCC4)C3)[nH]c2c1` was tested, and the “Percent Effect” value was -2.136%.
For `CC(O)C1CCN(Cc2nccn2CC(F)(F)F)CC1` (configuration not stated), the “Percent Effect” value was -9.918%.
In the case of `Cc1nc(Cn2cc(I)cc(C)c2=O)oc1C`, the “Percent Effect” value is reported as 3.254%.
In the case of `CCN(Cc1noc(C(C)(C)C)n1)Cc1ccc(C#N)cc1F`, the “Percent Effect” value is reported as -6.556%.
With `Cc1noc(C)c1S(=O)(=O)N(CC(N)=O)CC(C)C` the “Percent Effect” value was 2.709%.
For `COc1ccc(-c2cc(C(=O)NCCn3ccnc3)n(C)n2)cc1`, the “Percent Effect” value was 156.8%.
`CC(C)N1CCC(CC(=O)N(C)CC(=O)c2ccc(O)cc2)CC1` was tested, and the “Percent Effect” value was -41.3%.
With `CS(=O)(=O)NCCC(=O)NCc1cccnc1-n1cnc2ccccc21` the “Percent Effect” value was 11.61%.
`CCOCc1nc2c(c(N(C)Cc3snnc3C)n1)CCNCC2` was tested, and the “Percent Effect” value was 2.794%.
With `O=C(O)c1cccn1-c1ccc2c(c1)OCCO2` the “Percent Effect” value was 96.33%.
In the case of `N#Cc1cccc(S(=O)(=O)NC(=O)COC2CCCC2)c1`, the “Percent Effect” value is reported as 4.791%.
With `Cc1ccnc(OCC(=O)N2CCC(C(N)=O)CC2)n1` the “Percent Effect” value was -0.2918%.
For `CC(=O)c1cccc(OCCCC(=O)NC(C#N)CC(C)C)c1` (configuration not stated), the “Percent Effect” value was -6.212%.
`CC(=O)Nc1nc(C(=O)NC(C)c2cccnc2)cs1` (configuration not stated) was tested, and the “Percent Effect” value was -4.684%.
For `Cc1ccc(NC2CCN(C(=O)C(C(C)C)n3cncn3)CC2)nn1` (configuration not stated), the “Percent Effect” value was 114.7%.
`O=C(CCN1CCC(c2cc3ccccc3[nH]2)CC1)N1CCOCC1` was tested, and the “Percent Effect” value was -13.23%.
With `COCCNC(=O)[C@H]1CN(Cc2nccs2)C[C@H]2OCC[C@@H]12.O=C(O)C(F)(F)F.O=C(O)C(F)(F)F` the “Percent Effect” value was -11.72%.
In the case of `O=C(CN1CCS(=O)(=O)CC1)NCc1cccc(Br)c1`, the “Percent Effect” value is reported as -5.799%.
With `Cc1cc(C)cc(CN2CCCC2c2noc(C)n2)c1` (configuration not stated) the “Percent Effect” value was -1.497%.
For `CCOc1ncccc1Cn1cc(-c2ccc(CO)o2)nn1`, the “Percent Effect” value was -3.735%.
With `O=C(c1ccn(-c2cccc(F)c2)n1)N1CCN(CCO)CC1` the “Percent Effect” value was -27.1%.
For `COCCCn1nnc(C2(NC(=O)c3ccccc3)CCCC2)n1`, the “Percent Effect” value was -42.57%.
With `O=C(CC1CC1)N1CCN(Cc2cccnc2)c2ncccc2C1.O=C(O)C(F)(F)F.O=C(O)C(F)(F)F` the “Percent Effect” value was 108.8%.
`CN(C)C(=O)N1CC[C@@H](O)[C@@H]1Cc1ccccc1` was tested, and the “Percent Effect” value was 109.4%.
With `CCO[C@@H]1CN(S(=O)(=O)c2cn(C)cn2)[C@@H]2CCCO[C@@H]21.O=C(O)C(F)(F)F` the “Percent Effect” value was -6.587%.
In the case of `CCCNC(=O)Cn1nc(C)c2cnn(C(C)(C)C)c2c1=O`, the “Percent Effect” value is reported as 7.954%.
In the case of `Cc1nc(CNC(=O)[C@@H]2CCCN2C(=O)OC(C)(C)C)cs1`, the “Percent Effect” value is reported as -12.19%.
In the case of `Cc1csc(N2CCCN(C(=O)C(C)n3ccnc3)CC2)n1` (configuration not stated), the “Percent Effect” value is reported as -4.315%.
In the case of `Cn1nc(C2CCN(C(=O)c3cnccn3)C2)cc1CCO` (configuration not stated), the “Percent Effect” value is reported as 76.91%.
`Cn1cc(CCNC(=O)NCc2nnc3n2CCC3)cn1` was tested, and the “Percent Effect” value was -8.052%.
For `CN(CCc1ccccn1)Cc1nccn1Cc1ccccc1`, the “Percent Effect” value was 8.438%.
`CCCc1noc(CS(=O)(=O)CC(=O)NC(C)CCC)n1` (configuration not stated) was tested, and the “Percent Effect” value was 14.1%.
For `COCC(=O)N1CCC2(CCN(Cc3ccc(C)cc3)CC2)CC1.O=C(O)C(F)(F)F`, the “Percent Effect” value was -3.723%.
For `CC(C)COCCC(=O)Nc1c(-c2ccc(F)cc2)ncn1C`, the “Percent Effect” value was 34.39%.
`COc1ccc2c(=O)n(CC3CCCN(C)C3)ccc2c1OC` (configuration not stated) was tested, and the “Percent Effect” value was -1.973%.
With `COCC(C)N(C)C(=O)NC1CCN(S(C)(=O)=O)CC1` (configuration not stated) the “Percent Effect” value was 2.159%.
`COC(=O)N1CCc2ccc(NC(=O)c3cn(C)nn3)cc2C1` was tested, and the “Percent Effect” value was 2.493%.
In the case of `O=C(c1ccc(Br)o1)N1CCCCC1Cn1cccn1` (configuration not stated), the “Percent Effect” value is reported as 0.8504%.
In the case of `Cc1noc(CN(C)c2nc(-c3ccco3)nc3c2CCN(C)CC3)n1`, the “Percent Effect” value is reported as 89.77%.
For `OCCNc1cc(-c2ccccc2)ncn1`, the “Percent Effect” value was 107.4%.
For `COc1cc2c(nn1)CCN(Cc1noc(CC(C)C)n1)C2`, the “Percent Effect” value was -12.11%.
For `CC(NCC1CCN(CCO)CC1)c1cccnc1` (configuration not stated), the “Percent Effect” value was -1.701%.
In the case of `CCOCCn1c(=O)[nH]c2cc(C(=O)N(C)Cc3nc(C)c[nH]3)ccc21`, the “Percent Effect” value is reported as -5.58%.
For `Cc1cncc(C(=O)N2CCN(c3cnn(C)c(=O)c3)CC2)c1`, the “Percent Effect” value was -23.7%.

— ChEMBL document CHEMBL3988442, “University of Dundee, Small-Polar-MMV Screening Library” (2021)
